Experimental data reported in PubChem BioAssay (NCATS).
Several values for one entry are separate records, joined by “and”; a condition that tells them apart may be missing. Equal entries are not always repeated. Inconclusive results are not listed. Activity calls are given as the source filed them. Unless noted, the call rests on the fitted dose curve; in most records, active means well fitted curve in the direction sought with a large enough effect; inconclusive means small, poorly fitted or top-dose-only effect, or another doubt; inactive means no such curve, though single readings can be large; an effect the other way counts as inactive or inconclusive.

Assays:
[1] = Cell Viability - HUV-EC-C (AID 542); further: on the % scale 0 is the no-effect control and ±100 the full control effect; nearly all actives have a fitted effect of over 35% in size
In short: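 HUV-EC-C human vascular endothelial cells, 1000/well, exposed to compound for 40 hr at 37 °C in complete medium. Intracellular ATP was read by CellTiter-Glo luminescence. AC50 came from Hill-equation fits of concentration-response data.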

[2] = Cellular Toxicity (caspase-3) HepG2 (AID 654);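 further: cells exposed to compound for 16 hours before reading; 0% = DMSO alone and 100% = caspase signal from 100 µM tamoxifen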
In short: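 HepG2 cells (1500/well) were treated 16 h at 37 °C in complete medium, then caspase 3/7 activity was read by Caspase-Glo luminescence. Data were normalized to DMSO and 100 uM tamoxifen; AC50 came from Hill-equation fits of qHTS concentration-response.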

[3] = Cellular Toxicity (caspase-3) MRC-5 (AID 659);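 further: 0% = DMSO basal and 100% = 10 µM staurosporine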
In short: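 Concentration-dependent caspase 3/7 activation is measured in human normal lung fibroblasts (MRC-5) following 16-hour treatment. AC50 values come from standard Hill-equation modeling of luminescence normalized to DMSO and 10 uM staurosporine.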

[4] = Cellular Toxicity (caspase-3) Hek293 (AID 664); conditions: HEK293 caspase-3 activation, DMSO = 0%, 100 µM tamoxifen = 100%; at 92.2 µM (top of the series);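 further: cells exposed to compound for 16 h at 37 °C before readout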
In short: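 HEK293 cells in complete medium treated 16 h at 37 °C, then Caspase-Glo 3/7 luminescence read after 20 min at room temperature. Normalized to DMSO and 100 uM tamoxifen; AC50 from Hill fit of concentration-response.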

[5] = Cellular Toxicity (caspase-3) NIH 3T3 (AID 666);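 further: caspase signal read after 16 h compound exposure; 0% = DMSO basal and 100% = 100 µM tamoxifen stimulation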
In short: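 Mouse NIH 3T3 fibroblasts (1000/well) treated 16 h at 37 C; caspase-3/7 activity measured by Caspase-Glo 3/7 luminescence after 20 min. Normalized to DMSO and 100 uM tamoxifen; AC50 from Hill fits.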

[6] = MultiTox-Fluor Cytotoxicity Assay - LYMP1-002 - Live Cells (AID 955); further: on the % scale 0 is the no-effect control and ±100 the full control effect
In short: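 Human lymphoblastoid LYMP1-002 cells, 2500/well, treated 16 h at 37 C in complete medium. Live-cell protease activity via GF-AFC fluorescence (Ex/Em 405/510) after 60 min reagent incubation; AC50 from Hill fits.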

[7] = Cell Viability - LYMP1-003 - Assay at 40 hr (AID 964); further: on the % scale 0 is the no-effect control and ±100 the full control effect; nearly all actives have a fitted effect of over 60% in size
In short: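 LYMP1-003 human lymphoblastoid cells, 2500/well, preincubated 5 h at 37 C, then treated with compound for 40 h at 37 C. Intracellular ATP read by CellTiter-Glo luminescence after 30 min at room temperature; AC50 from Hill-equation fits.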

[8] = Cell Viability - LYMP2-004 (AID 966);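 further: plate controls were DMSO only for no effect and tetraoctylammonium bromide control for full effect; nearly all actives have a fitted effect of over 65% in size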
In short: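 Lymphoblastoid LYMP2-004 cells, 2500 per well, were preincubated for 5 hr and then treated with compound for 24 h at 37 C in complete medium. Viability was read as cellular ATP by CellTiter-Glo luminescence, and AC50 values were taken from Hill fits to concentration-response data.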

[9] = Cell Viability - LYMP2-009 (AID 968);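 further: 0% = DMSO alone and the full-kill end = tetraoctylammonium bromide at 92 µM; nearly all actives have a fitted effect of over 55% in size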
[10] = Cell Viability - LYMP2-011 (AID 969);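 further: 0% = DMSO only and full inhibition = 92 µM tetraoctylammonium bromide; nearly all actives have a fitted effect of over 60% in size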
In short: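 2500 cells/well in complete medium, compound-treated 24 h at 37 C. Viability read as intracellular ATP by CellTiter-Glo luminescence after 30 min at room temperature. AC50 from Hill fits of qHTS concentration-response data.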

[11] = Cell Viability - LYMP2-017 (AID 972); further: on the % scale 0 is the no-effect control and ±100 the full control effect; nearly all actives have a fitted effect of over 55% in size
In short: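 LYMP2-017 human lymphoblastoid cells (2500/well) settled 5 hr at 37 C, then exposed to compound 24 hr at 37 C in complete medium. Viability taken as intracellular ATP by CellTiter-Glo luminescence after 30 min at RT; AC50 from Hill fits.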

[12] = Cell Viability - LYMP2-025 (AID 976);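 further: plate controls were DMSO only for no effect and tetraoctylammonium bromide control for full effect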
In short: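 Human lymphoblastoid LYMP2-025 cells, 2500/well, exposed 24 h at 37 C in complete medium in 1536-well qHTS. Viability as cellular ATP by CellTiter-Glo luminescence; AC50 from Hill fits of concentration-response data.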

[13] = Cell Viability - LYMP2-026 (AID 989); further: on the % scale 0 is the no-effect control and ±100 the full control effect; nearly all actives have a fitted effect of over 50% in size
In short: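 Human lymphoblastoid LYMP2-026 cells, 2500/well, exposed to compound 24 h at 37 C in complete medium. Viability as intracellular ATP by CellTiter-Glo luminescence; AC50 from Hill fits of qHTS concentration-response.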

[14] = qHTS assay for small molecule activators of the p53 signaling pathway (AID 651743; active means well fitted activation curve with a large enough effect in the signal ratio, not every such curve was filed as active; the % refers to the signal ratio; further: % of control where 0% means no effect); conditions: HCT-116 p53RE-bla, beta-lactamase FRET ratio, 16 h; activation: stronger effect = higher value
In short: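 Read-out is fluorescence intensity from the LiveBLAzer B/G FRET substrate, added for 2 hours at room temperature after HCT-116 p53RE-bla cells had been incubated with compounds for 16 hours at 37 C.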

[15] = qHTS assay for small molecule disruptors of the mitochondrial membrane potential - 1 hr assay (AID 651754; calls by dose curve; further: on the % scale 0 is the no-effect control and ±100 the full control effect; nearly all actives have a fitted effect of over 35% in size)
In short: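 HepG2 cells, attached overnight, were exposed to compound for 1 hr at 37C, then stained 30 min with a potentiometric dye. Ratio of red aggregate (590nm) to green monomer (535nm) fluorescence reports membrane potential; collapse shifts signal toward green.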

[16] = target: Nuclear receptor ROR-gamma (Homo sapiens) (UniProt P51449); experiment: qHTS assay for small molecule antagonists of the retinoid-related orphan receptor gamma (ROR-gamma) signaling pathway (AID 651802);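 further: luciferase reporter luminescence driven by ROR response element; on the % scale 0 is the no-effect control and ±100 the full control effect; nearly all actives have a fitted effect of over 60% in size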
In short: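 CHO cells with TET-inducible ROR-gamma and RORE-luciferase reporter, dosed then doxycycline-induced. After 16 h at 37C, One-Glo luminescence read; decreased signal indicates antagonism.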

[17] = qHTS assay for small molecule agonists of the antioxidant response element (ARE) signaling pathway measured by Nrf2-dependant transcriptional activity (AID 720636; active means well fitted curve in the direction sought with a large enough effect in the repeat runs; an effect the other way counts as inactive or inconclusive;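 further: HepG2 cells with an ARE-driven luciferase reporter; % of control where 0% means no effect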)
In short: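 Reporter gene assay, HepG2 ARE-luc: 16 hr compound, 37 C, 5% CO2; read-out luciferase luminescence.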

[18] = qHTS assay for small molecule agonists of the antioxidant response element (ARE) signaling pathway measured by Nrf2-dependant transcriptional activity - cell viability counter screen (AID 720653; active means well fitted curve in the direction sought with a large enough effect in the repeat runs; an effect the other way counts as inactive or inconclusive; further: on the % scale 0 is the no-effect control and ±100 the full control effect); conditions: ARE-bla HepG2 viability, CellTiter-Glo ATP luminescence, 16 h; stronger effect = lower value
In short: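 Cytotoxicity counter screen: intracellular ATP quantified by CellTiter-Glo luminescence in the same ARE-bla HepG2 plates, after 16 h compound exposure and a 2 h beta-lactamase substrate step.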

[19] = Cellular Toxicity (caspase-3) Mesangial (AID 660);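 further: cells exposed to compound for 16 h before the caspase read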
In short: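 Human renal glomerular mesangial cells, 1000/well, 5 h at 37 C before 16 h compound treatment. Caspase-Glo 3/7 luminescence after 20 min; normalized to DMSO and 100 uM tamoxifen, AC50 from Hill fit.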

[20] = target: Vitamin D3 receptor (Homo sapiens) (UniProt P11473); experiment: qHTS assay for small molecule agonists of vitamin D receptor signaling (AID 588543; calls by dose curve;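 further: 0% = DMSO basal and 100% = reference agonist control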)
In short: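 VDR-UAS-bla HEK293T cells, 2000/well, 2% charcoal-stripped FBS; compound titration 16 h at 37 C; CCF4 beta-lactamase ratio read. Normalized to 50 nM 1-alpha,25-dihydroxyvitamin D3 (100%) and DMSO; Hill fit gives EC50, efficacy.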

Sequence of Vitamin D3 receptor (Homo sapiens) (P11473 whole entry, looked up): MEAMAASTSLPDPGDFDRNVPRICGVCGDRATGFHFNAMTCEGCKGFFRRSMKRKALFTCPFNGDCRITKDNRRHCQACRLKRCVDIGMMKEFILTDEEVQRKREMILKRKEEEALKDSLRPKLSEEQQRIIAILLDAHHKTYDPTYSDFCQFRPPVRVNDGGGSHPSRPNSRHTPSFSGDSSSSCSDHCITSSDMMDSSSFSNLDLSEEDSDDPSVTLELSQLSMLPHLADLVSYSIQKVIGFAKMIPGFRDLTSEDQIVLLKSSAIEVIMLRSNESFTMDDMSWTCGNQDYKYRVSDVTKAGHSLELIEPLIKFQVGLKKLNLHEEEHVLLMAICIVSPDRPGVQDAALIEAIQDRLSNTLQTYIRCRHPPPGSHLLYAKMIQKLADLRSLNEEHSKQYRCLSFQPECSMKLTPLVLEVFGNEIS
Sequence of Nuclear receptor ROR-gamma (Homo sapiens) (P51449 whole entry, looked up): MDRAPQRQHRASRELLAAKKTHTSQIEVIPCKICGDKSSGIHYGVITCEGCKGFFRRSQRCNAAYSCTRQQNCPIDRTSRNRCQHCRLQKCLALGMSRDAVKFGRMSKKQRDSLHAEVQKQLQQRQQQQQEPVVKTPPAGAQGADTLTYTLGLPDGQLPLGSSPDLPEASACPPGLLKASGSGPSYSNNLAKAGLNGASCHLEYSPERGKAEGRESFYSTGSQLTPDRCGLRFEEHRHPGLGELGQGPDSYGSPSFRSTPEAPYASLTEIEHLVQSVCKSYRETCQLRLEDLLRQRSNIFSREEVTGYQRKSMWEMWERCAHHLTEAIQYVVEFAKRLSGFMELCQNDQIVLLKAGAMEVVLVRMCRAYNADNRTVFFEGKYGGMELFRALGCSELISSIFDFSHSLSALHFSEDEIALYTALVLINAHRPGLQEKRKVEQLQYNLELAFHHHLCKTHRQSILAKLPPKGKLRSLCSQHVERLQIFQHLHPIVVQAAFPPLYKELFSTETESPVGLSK

ClCCOCCCl
inactive: Potency [1] | outcome [2] | outcome [3] | caspase-3 activation [4] -1.83% | Potency [5] | outcome [6] | Potency [7] | Potency [8] | Potency [9] | Potency [10] | Potency [11] | Potency [12] | Potency [13] | activation [14] -1.88% | Potency [15] | Potency [16] | Potency [17] | max response [18] -1.62%

BrCC(Br)C1CCC(Br)C(Br)C1 (stereo not drawn)
inactive: Potency [1] | outcome [2] | outcome [19] | Potency [5] | outcome [6] | Potency [7] | Potency [9] | Potency [10] | Potency [11] | Potency [12] | Potency [13] | activation [14] -5.49% | Potency [15] | Potency [16] | Potency [17] | max response [18] -1.58%

FC(Cl)(Cl)Cl
inactive: Potency [1] | outcome [2] | outcome [3] | outcome [19] | caspase-3 activation [4] -1.27% | Potency [5] | outcome [6] | Potency [8] | Potency [9] | Potency [10] | Potency [11] | Potency [12] | outcome [20] | activation [14] -3.53% | Potency [15] | Potency [16] | Potency [17] | max response [18] -4.09%

C[N+](=O)[O-]
inactive: outcome [3] | outcome [19] | caspase-3 activation [4] -0.684% | Potency [5] | outcome [6] | Potency [8] | Potency [9] | Potency [10] | Potency [13] | outcome [20] | activation [14] -0.263% | Potency [15] | Potency [16] | Potency [17] | max response [18] -1.82%

CC(C)OS(C)(=O)=O
inactive: Potency [1] | outcome [2] | outcome [19] | Potency [5] | outcome [6] | Potency [7] | Potency [8] | Potency [9] | Potency [10] | Potency [11] | Potency [12] | Potency [13] | outcome [20] | activation [14] -0.853% | Potency [15] | Potency [17] | max response [18] -6.13%

O=c1ccc(=O)[nH][nH]1
inactive: Potency [1] | outcome [19] | Potency [5] | outcome [6] | Potency [7] | Potency [8] | Potency [9] | Potency [10] | Potency [11] | Potency [12] | Potency [13] | outcome [20] | activation [14] -0.833% and -3.13% | Potency [16] | max response [18] 27.2% and 14.4%

Cc1ccc2c(C)cccc2c1
inactive: outcome [2] | outcome [3] | outcome [19] | caspase-3 activation [4] -1.38% | Potency [5] | outcome [6] | Potency [8] | Potency [9] | Potency [10] | Potency [11] | Potency [12] | activation [14] -0.174% | Potency [15] | Potency [16] | max response [18] -2.91%

CC(Cl)CCl (stereo not drawn)
inactive: outcome [2] | outcome [3] | outcome [19] | Potency [5] | outcome [6] | Potency [8] | Potency [11] | Potency [12] | outcome [20] | activation [14] 0.619% | Potency [15] | Potency [16] | Potency [17] | max response [18] -12.6%
